Data published in PubChem BioAssay AID602340 (Broad Institute, 2012).
Out of some 330,000 compounds screened, about 2,600 (0.79%) were called active. This is one part of a sample in which actives are shown more often than they occur.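 Rule for the calls: active = mean ATP rescue above about 67%, or every replicate alone reaching that limit (limit read from the data, passing the limit was not always enough); inconclusive = no clear call, values can overlap the other calls; inactive = mean under the limit and some replicate under it.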

experiment: suppressors of statin myotoxicity in C2C12 myotubes, primary screen, cell-based, single point, plate reader (AID 602340); conditions: C2C12 myotubes + simvastatin, ATP luminescence, 48 h; at 7.49 µM; hits give high values; scaled: DMSO 0, geranylgeraniol control 100;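 note: myotubes were challenged with 10 µM simvastatin during compound exposure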

Compound | rescue of ATP level
CCC1(CC)NC(=O)N(CC(=O)OCC(=O)c2cc(C)c(C)cc2C)C1=O | 8.64% (inactive)
COc1ccc(C#Cc2cnc3c(c2)C(=O)N([C@H](C)CO)C[C@@H](C)[C@H](CN(C)C(=O)Nc2cccc(OC)c2)O3)cc1 | 114% (active)
O=C(c1ccc2c(c1)C(=O)N(c1ccc(Cl)cc1)C2=O)N1CCN(c2ccccn2)CC1 | 135% (active)
O=C(C[C@@H]1C[C@H]2c3cc(NC(=O)Nc4ccccc4)ccc3O[C@H]2[C@@H](CO)O1)NCc1cccnc1 | 4.89% (inactive)
CC=CCn1c(SCCCc2ccccc2)nc2c1c(=O)[nH]c(=O)n2C | 1.54% (inactive)
Cc1ccccc1S(=O)(=O)Nc1ccc2c(c1)C(=O)N(C)[C@H]1CC[C@@H](CC(=O)O)O[C@H]1CO2 | 10.2% (inactive)
COc1cccc(C(=O)Nc2ccc3c(c2)C(=O)N(C)[C@@H]2CC[C@@H](CC(=O)NCCCN4CCOCC4)O[C@@H]2CO3)c1 | 8.62% (inactive)
CCc1ccc(N2CC(C(=O)Nc3ccc(S(=O)(=O)Nc4nccs4)cc3)CC2=O)cc1 (centres undefined) | 2.04% (inactive)
COc1ccc(NCCc2ccccn2)cc1 | -1.75% (inactive)
COc1ccc(OC)c(-c2csc(-c3cccs3)n2)c1 | -1.11% (inactive)
CO[C@@H]1CN(C)C(=O)c2cc(NC(=O)Nc3cc(F)ccc3F)ccc2OC[C@@H](C)N(C)C[C@H]1C | -33.7% (inactive)
Cc1ccc2nc(N3CCN(C(=O)c4ccco4)CC3)sc2c1 | 0.517% (inactive)
C[C@H]1CN([C@@H](C)CO)C(=O)c2cc(C#CC3CCCCC3)cnc2O[C@@H]1CN(C)C(=O)Cc1ccccn1 | 16.9% (inactive)
C[C@@H]1CN([C@@H](C)CO)C(=O)c2cc(C#CC3CC3)cnc2O[C@@H]1CN(C)C(=O)Cc1ccccn1 | 13.5% (inactive)
CCS(=O)(=O)N1CCC(C(=O)N2CCN(c3ccccc3)CC2)CC1 | 2.16% (inactive)
C[C@H]1CN([C@@H](C)CO)C(=O)Cc2cc(NC(=O)CCCN(C)C)ccc2O[C@@H]1CN(C)Cc1ccc(-c2ccccc2)cc1 | 17.6% (inactive)
Cc1ccccc1-n1c(SCC(=O)Nc2cccc3ccccc23)nc(O)cc1=O | 7.58% (inactive)
COc1cc(/C=N\NC(=O)CNC(=O)c2cccc([N+](=O)[O-])c2)ccc1O | 110% (active)
COc1ccc(NS(=O)(=O)c2ccc(NC(=O)C(C)(C(F)(F)F)C(F)(F)F)cc2)nn1 | 113% (active)
C[C@@H]1CN([C@@H](C)CO)C(=O)c2cc(C#CC(C)(C)O)cnc2O[C@@H]1CN(C)C(=O)C1CCOCC1 | 16.9% (inactive)
C[C@H](NC(=O)C[C@@H]1CC[C@@H](NC(=O)Cc2ccccn2)[C@@H](CO)O1)c1ccccc1 | 1.25% (inactive)
CC(=O)CCS(=O)(=O)c1ccc(C)c(C)c1 | 101% (active)
Cc1cc(C)n2nc(SCC(=O)NC(=O)NCc3ccco3)nc2n1 | -3.52% (inactive)
COc1ccc(-c2cc(C(=O)n3cnc4ccccc43)c3ccccc3n2)cc1 | 87.1% (active)
Cc1ccc(SCC(=O)NNC(=O)c2ccc(S(C)(=O)=O)cc2)cc1 | 90% (active)

Compound | rescue of ATP level
CN1c2ccc(-c3ccccc3)cc2[C@@H]2[C@@H](CCN2C(=O)NC2CCCC2)[C@H]1CO | -5.4% (inactive)
Cc1c(Br)cc(C(=O)N2CCCCCC2)c(C)c1C | 115% (active)
COc1cc(NC(=O)COC(=O)c2cc(S(=O)(=O)N3CCOCC3)ccc2F)cc(OC)c1 | 117% (active)
Cc1ccc(S(=O)(=O)N2[C@@H](c3ccccc3F)C(C(=O)O)=CC[C@H]2c2ccc(Cl)cc2)cc1 | 21.4% (inactive)
C[C@H]1CN([C@@H](C)CO)C(=O)c2cccc(NC(=O)Nc3ccc(C(F)(F)F)cc3)c2O[C@@H]1CN(C)Cc1ccccc1 | -12.1% (inactive)
CO[C@H]1CN(C)C(=O)c2ccc(NS(C)(=O)=O)cc2OC[C@@H](C)N(C(=O)c2ccc3c(c2)OCO3)C[C@@H]1C | -7.88% (inactive)
CCCNC(=O)C[C@H]1CC[C@H]2[C@@H](COC[C@H](O)CN2C(=O)Nc2c(C)noc2C)O1 | 5.16% (inactive)
C[C@@H](NC(=O)C[C@@H]1CC[C@H](NC(=O)Cc2ccccn2)[C@H](CO)O1)c1ccccc1 | 4.66% (inactive)
CCCN1CCN(C(=O)CCCNC(=O)c2ccc(Cl)cc2)CC1 | -1.82% (inactive)
COCC(=O)Nc1ccc2c(c1)OC[C@H](C)NC[C@@H](C)[C@H](OC)CN(C)C2=O | 7.72% (inactive)
CC(C)NC(=O)Nc1ccc2c(c1)CC(=O)N([C@@H](C)CO)C[C@@H](C)[C@@H](CN(C)S(=O)(=O)c1ccccc1)O2 | -17% (inactive)
O=C(NCC[C@@H]1CC[C@H](NC(=O)C2CCCCC2)[C@@H](CO)O1)Nc1ccc(Cl)cc1 | -9.47% (inactive)
CNC(=O)C[C@@H]1CC[C@@H]2[C@@H](COc3ccc(NC(=O)Nc4ccccc4OC)cc3C(=O)N2C)O1 | 10.7% (inactive)
CC1(C)Cc2c(C#N)c(SCc3nc4ccccc4[nH]3)nc(N3CCOCC3)c2CO1 | -43.7% (inactive)
Nc1ccc(C(=O)OCC(=O)NC2CCCc3ccccc32)cc1[N+](=O)[O-] (centres undefined) | 150% (active)
CCC(=O)N(C)C[C@@H]1Oc2cc(C#Cc3cccnc3)ccc2S(=O)(=O)N([C@H](C)CO)C[C@@H]1C | 29.4% (inactive)
Fc1ccccc1OCCCCn1cncn1 | 109% (active)
COc1ccc(C(=O)Nc2ccc3c(c2)OC[C@H](C)N(C(C)=O)C[C@@H](C)[C@@H](OC)CN(C)C3=O)cc1 | -4.78% (inactive)
CO[C@H]1CN(C)C(=O)c2cc(NC(=O)C3CC3)ccc2OC[C@H](C)N(Cc2ccccc2)C[C@H]1C | 14.1% (inactive)
CN1CCN(CCCNC(=O)c2ccc(/C=C3\Oc4ccccc4N(Cc4ccc(Cl)cc4)C3=O)cc2)CC1 | 88.6% (active)
CCC(=O)Nc1ccc2c(c1)C(=O)N(C)C[C@@H](OC)[C@@H](C)CN(Cc1ccccc1F)[C@H](C)CO2 | 10.8% (inactive)
CCS(=O)(=O)Nc1ccc2c(c1)C(=O)N(C)[C@@H]1CC[C@H](CC(=O)N[C@H]3CCN(Cc4ccccc4)C3)O[C@@H]1CO2 | 10.9% (inactive)
Cn1c(=O)n(C)c2cc(C(=O)Nc3ccc(Br)cc3)ccc21 | -4.21% (inactive)
COc1ccc2[nH]c(=O)c(CNc3ccc(C)c(C)c3)cc2c1 | 100% (active)
COc1ccccc1-c1cn(CC[C@H]2CC[C@@H](NC(=O)Cc3ccccn3)[C@@H](CO)O2)nn1 | 5.82% (inactive)

Compound | rescue of ATP level
C[C@@H]1CN([C@@H](C)CO)C(=O)Cc2cc(NS(=O)(=O)c3cccs3)ccc2O[C@@H]1CN(C)S(=O)(=O)c1ccc(F)cc1 | -10.2% (inactive)
C[C@@H]1CCCCO[C@H](CN(C)C(=O)Nc2cccc3ccccc23)[C@@H](C)CN([C@H](C)CO)C(=O)c2cc(NS(=O)(=O)c3cccs3)ccc2O1 | -12.1% (inactive)
C[C@H](CO)N1C[C@H](C)[C@@H](CN(C)Cc2ccc(-c3ccccc3)cc2)Oc2ccc(NC(=O)CCC(F)(F)F)cc2CC1=O | 74.7% (active)
O=C(C[C@H]1C=C[C@H](NC(=O)NC2CCCCC2)[C@H](CO)O1)NCc1ccccc1 | 2.53% (inactive)
C[C@@H]1CN([C@H](C)CO)S(=O)(=O)c2ccc(C#C[C@@H](C)O)cc2O[C@H]1CN(C)CC1CC1 | -38.8% (inactive)
CC(=O)c1ccc(NC(=O)c2cc(-c3cccs3)on2)cc1 | -12.8% (inactive)
COCC(=O)Nc1ccc2c(c1)[C@H]1C[C@H](CC(=O)NCc3cccnc3)O[C@H](CO)[C@H]1O2 | -1.76% (inactive)
Cc1ccc(-c2csc(NC3OC(=O)c4ccccc43)n2)cc1 (centres undefined) | -7.28% (inactive)
Cc1ccc(S(=O)(=O)Nc2ccc3c(c2)CC(=O)N([C@H](C)CO)C[C@@H](C)[C@H](CN(C)Cc2ccc(C(F)(F)F)cc2)O3)cc1 | 110% (active)
COc1ccc(NC(=O)CNC(=O)Cc2ccccc2)cc1OC | -3.67% (inactive)
OCCNc1nc(Nc2ccc(Cl)c(Cl)c2)nc2ccccc12 | -27.5% (inactive)
Cc1cc(=O)n2c3c(cccc13)CCC2 | 0.243% (inactive)
O=C(C[C@H]1CC[C@@H]2NC[C@H](O)COC[C@H]2O1)NCCN1CCCCC1 | -1.01% (inactive)
C[C@H]1CN([C@@H](C)CO)C(=O)c2cc(NC(=O)C3CCCCC3)ccc2O[C@H]1CN(C)C(=O)Nc1ccccc1 | 6.29% (inactive)
C[C@@H]1CCCCO[C@H](CN(C)S(=O)(=O)c2cn(C)cn2)[C@H](C)CN([C@@H](C)CO)C(=O)c2cc(NC(=O)Nc3ccc(C(F)(F)F)cc3)ccc2O1 | 0.993% (inactive)
C[C@@H]1CN([C@H](C)CO)C(=O)Cc2cc(NC(=O)Cn3cnnn3)ccc2O[C@H]1CN(C)Cc1ccc(Cl)c(Cl)c1 | 18.5% (inactive)
C[C@H]1CN([C@@H](C)CO)C(=O)c2cc(C#CC3CCCC3)cnc2O[C@H]1CN(C)C(=O)c1ccncc1 | -53.3% (inactive)
COc1ccccc1NC(=O)N1C[C@H]2[C@@H](c3ccccc31)[C@H](CO)N2Cc1ccc2c(c1)OCO2 | 46.6% (inactive)
CCCNC(=O)Nc1ccc2c(c1)OC[C@@H](C)N(C(=O)c1ccccc1F)C[C@H](C)[C@@H](OC)CN(C)C2=O | -10.8% (inactive)
Cn1c(=O)c2c(nc(CN3CCOCC3)n2Cc2ccccc2)n(C)c1=O | 2.6% (inactive)
O=C(N[C@H]1C=C[C@@H](CC(=O)N2CCCCC2)O[C@@H]1CO)c1ccc2c(c1)OCO2 | -0.462% (inactive)
O=C(c1cc(-c2cccs2)on1)N1CCCCC1 | 36% (inactive)
C[C@H]1CN([C@@H](C)CO)C(=O)Cc2cc(NC(=O)CCCCCC(=O)Nc3ccccc3N)ccc2O[C@@H]1CN(C)Cc1ccncc1 | 20.5% (inactive)
CNC(=S)N/N=C/c1ccc(OCc2ccccc2)c(Br)c1 | 10.8% (inactive)
